CSC inhib: cancer stem cell inhibition | cancer stem cell-like cells viability, luminescence | inhibition, % at 7.5 µM | 300,000 compounds, 1.1% hits; in the data active = inhibition above about 75%; tested in HMLE shEcad cells
Beta apoptosis: blocks beta cell apoptosis. INS-1E cytokine-induced death, ATP luminescence, 48 h; percent of positive-control rescue, neutral wells zero. protection from apoptosis, % (no concentration beside the values). 300,000 compounds, 0.8% hits. AID 435005;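 active = Every replicate reaches about 75%, or at least half do and their mean reaches it too, limit read from the data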;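 also: higher means more ATP so stronger rescue from cytokine killing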
Mdm2 MdmX PPI: inhibitors of human Mdm2/MdmX interaction; SaOS-2 split-luciferase Mdm2/MdmX complementation, luminescence; 330,000 compounds, 3% hits; inhibition, % at 8 µM; AID 485346;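 active = inhibition of at least 50% at 8 µM in the primary screen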
Target sequence (O15151 whole entry, looked up): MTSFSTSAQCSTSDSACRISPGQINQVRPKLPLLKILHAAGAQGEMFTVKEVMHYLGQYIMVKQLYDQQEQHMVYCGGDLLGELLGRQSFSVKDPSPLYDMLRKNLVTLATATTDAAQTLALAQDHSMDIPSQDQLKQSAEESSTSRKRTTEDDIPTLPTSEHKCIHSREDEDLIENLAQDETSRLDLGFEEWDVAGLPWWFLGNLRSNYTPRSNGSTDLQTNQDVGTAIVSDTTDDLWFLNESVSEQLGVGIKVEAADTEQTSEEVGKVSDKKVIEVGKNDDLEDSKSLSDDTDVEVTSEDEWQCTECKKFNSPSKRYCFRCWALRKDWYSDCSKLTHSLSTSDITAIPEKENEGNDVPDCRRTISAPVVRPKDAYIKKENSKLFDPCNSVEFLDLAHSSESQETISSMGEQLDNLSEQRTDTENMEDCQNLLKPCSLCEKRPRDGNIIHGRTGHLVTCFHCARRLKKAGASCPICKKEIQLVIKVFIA
Target sequence (Q00987 whole entry, looked up): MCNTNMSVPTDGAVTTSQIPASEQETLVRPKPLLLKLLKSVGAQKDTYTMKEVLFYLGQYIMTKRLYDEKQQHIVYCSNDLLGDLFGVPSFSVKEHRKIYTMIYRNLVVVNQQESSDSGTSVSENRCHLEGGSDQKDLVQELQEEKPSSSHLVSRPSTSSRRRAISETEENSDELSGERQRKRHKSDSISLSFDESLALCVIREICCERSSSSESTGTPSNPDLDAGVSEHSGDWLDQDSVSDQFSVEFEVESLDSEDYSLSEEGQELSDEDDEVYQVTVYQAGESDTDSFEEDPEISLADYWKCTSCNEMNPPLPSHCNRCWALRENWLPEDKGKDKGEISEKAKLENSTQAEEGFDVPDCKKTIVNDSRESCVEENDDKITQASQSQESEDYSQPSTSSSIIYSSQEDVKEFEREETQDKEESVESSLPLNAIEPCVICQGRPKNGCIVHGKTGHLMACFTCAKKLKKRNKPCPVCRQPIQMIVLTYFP
aSyn 5UTR inh: MLPCN primary screen, SNCA 5' untranslated region; 300,000 compounds, 0.82% hits; alpha-synuclein 5'UTR reporter, inhibitor activity; inhibition, % (tested at 7.5 µM); AID 1813; in the data active = inhibition above about 60%;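 also: H4 neuroglioblastoma cells stably carrying SNCA 5'UTR luciferase fusion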
A1 inh: inhibitors of the anti-apoptotic protein A1, read as caspase activation. MEF A1-2A-BIM cells, Caspase-Glo 3/7 luminescence, 3 h; percent of clofoctol response, vehicle zero. caspase activation, % (concentration not given with the values). 330,000 compounds, 0.066% hits. AID 2462;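 active = over half of replicate activation scores above 10%, or exactly half above 10 with the replicate mean above 10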
Mdm2 MdmX conf: confirmation of human Mdm2/MdmX interaction inhibitors | 10,000 compounds, 55% hits | inhibition, % at 8 µM | Mdm2-MdmX binding, luminescent assay | shares compounds with Mdm2 MdmX PPI; in the data active = inhibition above about 40%
FLuc counter: counter-screen for Mdm2/MdmX inhibitors: full-length luciferase | 6,200 compounds, 77% hits | shares compounds with Mdm2 MdmX PPI | AID 504607 | SaOS-2 full-length luciferase counterscreen, luminescence | inhibition, % at 8 µM;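 active = mean inhibition at 8 µM reaching about 37%, which flags the compound as non-specific, limit read from the data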;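 also: p53-null SaOS-2 cells with luciferase driven by a doxycycline-inducible promoter; compound on cells about two nights before reading with doxycycline added after day one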
Of the large screens only hits and unclear results are named; the others gave an inactive call (follow-up assays come after a bar, where shown). Rows were chosen to be rich in hits. Some 4.1% of all compounds tested hit in one or more screens of this group.

COc1cc(/C=C/C(=O)OCC(=O)NCc2ccco2)ccc1O	Mdm2 MdmX PPI 53.7 (no result: CSC inhib) | Mdm2 MdmX conf 44.5 | FLuc counter 82.6
Cc1cc(C)c2sc(NNC(=O)c3ccc(S(=O)(=O)N4CCc5ccccc5C4)cc3)nc2c1	CSC inhib 103, Beta apoptosis 101, Mdm2 MdmX PPI 83, aSyn 5UTR inh 77 | Mdm2 MdmX conf 85 | FLuc counter 42
Cc1cccc(CN2CCN(C(=O)CCl)CC2)c1	Mdm2 MdmX PPI 63.7 | Mdm2 MdmX conf inactive
CCN(C(=O)COC(=O)c1ccc2ccccc2n1)c1c(N)n(Cc2ccccc2)c(=O)[nH]c1=O	none (no result: CSC inhib, Beta apoptosis, aSyn 5UTR inh, A1 inh)
CC(C)OC(=O)c1c2nc3ccccc3nc2n2c1[nH]c(=O)c1ccccc12	Mdm2 MdmX PPI 60 | Mdm2 MdmX conf inactive | FLuc counter 48
O=C(Cc1ccc2c(c1)OCCO2)Nc1cc(C(F)(F)F)ccc1N1CCOCC1	none (no result: CSC inhib, Beta apoptosis, aSyn 5UTR inh, A1 inh)
O=C(NC12CC3CC(CC(C3)C1)C2)C1CCCN1C(=O)Nc1ccccc1 (centres undefined)	none (no result: CSC inhib)
O=C(NNC(=O)c1ccccc1OCc1ccc(F)cc1)c1ccccc1O	Beta apoptosis 86.9, Mdm2 MdmX PPI 69.0, aSyn 5UTR inh 67.5 | Mdm2 MdmX conf 73.1 | FLuc counter inactive
Cc1cccc(COCC(Cc2ccccc2)N2CCN(C(=O)c3ccc(Cl)c(Cl)c3)CCC2=O)c1 (centres undefined)	none
CCCCCc1cc(=O)oc2c(C(CCN3CCCC(C)C3)c3ccc(N(C)C)cc3)c(OC)cc(OC)c12 (centres undefined)	CSC inhib 109, Mdm2 MdmX PPI 96 | Mdm2 MdmX conf inactive
COc1ccc(C2C(C#N)=C(N)Oc3c2ccc2cccnc32)cc1OC (centres undefined)	Beta apoptosis 99, Mdm2 MdmX PPI 81 | Mdm2 MdmX conf 78 | FLuc counter 60
COc1cc(OC)c(OC)cc1/C=C1\CCC/C(=C\c2cc(OC)c(OC)cc2OC)C1=O	Mdm2 MdmX PPI 67 (no result: CSC inhib, Beta apoptosis, A1 inh) | Mdm2 MdmX conf 43 | FLuc counter 82
CC(NC(=O)c1cc(-c2ccncc2)nc2ccc(Br)cc12)C1CCCO1 (centres undefined)	none
COCCN=C1N[C@@H](c2cccc(C(F)(F)F)c2)C(C(=O)OC)=C(C)N1Cc1ccccc1	none
CCCCN1C(=O)C(=O)c2cc(Cl)ccc21	Mdm2 MdmX PPI 54.3 (no result: aSyn 5UTR inh) | Mdm2 MdmX conf inactive
Cc1ccc(C)c(OCCC(=O)Nc2cccc(S(=O)(=O)N3CCCCC3)c2)c1	none (no result: CSC inhib, aSyn 5UTR inh)
Cc1cc(C)n(C(=O)/C(C#N)=N/Nc2cc(Cl)cc(Cl)c2)n1	Mdm2 MdmX PPI 89 | Mdm2 MdmX conf 88 | FLuc counter 51
Cc1cc(C2=NNC(=NC3CC3)SC2)c(C)n1-c1ccccc1F	Mdm2 MdmX PPI 98.6, aSyn 5UTR inh 99.4 | Mdm2 MdmX conf 98.8 | FLuc counter inactive
CC[C@@H]1C=C(C(=O)O)[C@H](c2ccc(Cl)c(Cl)c2)N1S(=O)(=O)c1ccc(C)cc1	none (no result: CSC inhib, aSyn 5UTR inh)
C=CCSc1nc(-c2ccccc2)c(C#N)c(=O)[nH]1	none
Clc1ccc2nc(C3CCN(Cc4nnnn4C4CCCCC4)CC3)[nH]c2c1	none
Cc1nnsc1S(=O)c1ccc(Cl)cc1 (centres undefined)	none (no result: CSC inhib, Beta apoptosis)
Cc1cc(NC(=O)/C(C#N)=C/c2ccco2)n(-c2ccccc2)n1	none
COC(=O)[C@@]1(Cc2ccccc2)[C@H]2C(=O)N(C)C(=O)[C@H]2[C@H]2CN=C(SC)N21	none (no result: CSC inhib, Beta apoptosis, aSyn 5UTR inh, A1 inh)
CC(=O)NC(Cc1cccc(F)c1)C(=O)NC1CCN(C(=O)c2ccc(C)cc2)CC1 (centres undefined)	none
CCc1cc2ccc(OC)cc2nc1SCC(=O)Nc1cc(C)on1	Mdm2 MdmX PPI 50 | Mdm2 MdmX conf inactive
COc1ccc(CNC(=O)C2CCCN(S(=O)(=O)c3ccc(-n4cnnn4)cc3)C2)cc1 (centres undefined)	none
Cc1cccc(C(=O)N[C@H](C(=O)Nc2ncc(C)s2)C(C)C)c1	CSC inhib 79, Beta apoptosis 76, Mdm2 MdmX PPI 68 | Mdm2 MdmX conf 64 | FLuc counter 99
CCCCCc1cc(=O)oc2c(C(CCN3CCCCC3)c3cc(OC)c(OC)c(OC)c3)c(OC)cc(OC)c12 (centres undefined)	CSC inhib 79, Mdm2 MdmX PPI 98 | Mdm2 MdmX conf 46 | FLuc counter inactive
COc1cc(/C=N/NC(=O)c2c(-c3ccccc3)noc2C)ccc1O	none
O=C(CCCN1C(=O)/C(=C/c2ccccc2)SC1=S)Nc1cccc(O)c1	Mdm2 MdmX PPI 100 (no result: CSC inhib) | Mdm2 MdmX conf 93 | FLuc counter 58
COC(=O)c1sc2nc3c(c(-c4cccs4)c2c1N)CCCC3	none
O=C(Nc1ccccc1Br)c1cc(=O)c2ccccc2o1	none
COCCNC(=O)CN1C(=O)/C(=C/c2ccccc2)Oc2ccc(C(C)(C)C)cc21	none
COc1cc([N+](=O)[O-])cc(/C=N/NC(=O)c2ccc(C)nc2)c1O	Mdm2 MdmX PPI 67 | Mdm2 MdmX conf 54 | FLuc counter 81
O=C(N/N=C/c1cccn1-c1ccc(O)cc1)c1cccc2ccccc12	Mdm2 MdmX PPI 64 | Mdm2 MdmX conf inactive
COc1cccc(OCC(O)CN2CCC(CN3C(=O)c4cccc5cccc(c45)C3=O)CC2)c1 (centres undefined)	none
Cc1ccc(-n2nc3c(=O)n(CC(=O)NC4CCCCCC4)nc(C)c3c2C)cc1	none
CCOc1ccccc1/C=N/Nc1ccccc1[N+](=O)[O-]	none
c1ccc2c(NCCc3c[nH]c4ccccc34)c3ccccc3nc2c1	CSC inhib 87, Mdm2 MdmX PPI 100 (no result: Beta apoptosis) | Mdm2 MdmX conf 60 | FLuc counter 55
CCOC(=O)c1c(CSCc2ccccc2)oc2ccc(O)c(CN(C)C)c12	Mdm2 MdmX PPI 54.2 | Mdm2 MdmX conf 46.9 | FLuc counter 64.8
CC(C)(C)c1ccc(C(=O)NCCOc2ccccc2F)cc1	Mdm2 MdmX PPI 62, aSyn 5UTR inh 77 | Mdm2 MdmX conf 73 | FLuc counter 148
CCCn1c(SCC(=O)Nc2cc(C(=O)O)ccc2C)nc2sc3c(c2c1=O)CCC3	none (no result: CSC inhib, Beta apoptosis, aSyn 5UTR inh, A1 inh)
CCCOC(=O)N[C@@H]1C(=O)N2C(C(=O)OCCC)=C(C)CS[C@H]12	none
CCOC(=O)c1c(-c2ccccc2)oc2ccc(OCC(O)CN(C)C)cc12 (centres undefined)	Mdm2 MdmX PPI 73.7 (no result: Beta apoptosis) | Mdm2 MdmX conf inactive | FLuc counter inactive
O=C(CCCN1C(=O)S/C(=C/C=C/c2ccccc2)C1=O)Nc1ccc(C(=O)O)cc1	none
COc1ccccc1NC(=O)C(C)OC(=O)CCCOc1ccccc1 (centres undefined)	none
CCc1nn2c(N3CCOCC3)cc(C)nc2c1-c1ccccc1	none
O/N=C/c1cc(Br)ccc1OCc1ccc(F)cc1	none
Cc1ccc(C)c(C2NC(=O)c3ccccc3N2)c1 (centres undefined)	Mdm2 MdmX PPI 50 | Mdm2 MdmX conf 53 | FLuc counter 55

Screening data deposited in PubChem BioAssay by several laboratories.
